# Tests used:
# Assay in all cases: DAPPL (digital affinity profiling via proximity ligation, sequencing); 10 mM Tris-HCl pH 7.5, 50 mM NaCl, 1 mM DTT, 4% glycerol, room temperature, 30 min; GST-TFs on glutathione beads, 16-mer random dsDNA library, 0.1% formaldehyde crosslink after washing; high values mean tight binding
# FLI1 = biological target: T1, FLI1 (Homo sapiens, UniProt Q01543 1-452); conditions: protein: recombinant; tags: N-terminal GST; dsDNA, one strand shown
# T1 sequence: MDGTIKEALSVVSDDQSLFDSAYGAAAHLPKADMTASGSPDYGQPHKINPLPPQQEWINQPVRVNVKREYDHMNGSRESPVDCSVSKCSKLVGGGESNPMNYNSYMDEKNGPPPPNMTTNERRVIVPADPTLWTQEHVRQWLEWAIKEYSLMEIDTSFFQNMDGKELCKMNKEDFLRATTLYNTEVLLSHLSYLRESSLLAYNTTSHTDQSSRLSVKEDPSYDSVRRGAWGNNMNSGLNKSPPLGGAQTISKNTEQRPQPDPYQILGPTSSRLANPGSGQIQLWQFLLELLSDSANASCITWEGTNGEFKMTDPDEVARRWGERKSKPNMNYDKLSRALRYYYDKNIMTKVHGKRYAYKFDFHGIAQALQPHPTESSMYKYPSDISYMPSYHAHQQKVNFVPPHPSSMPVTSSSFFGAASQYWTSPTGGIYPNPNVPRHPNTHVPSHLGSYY
# Outline: (§1)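 Yeast served to express human transcription factors as GST fusions, which were then captured on glutathione beads and labelled with DNA barcodes. Pooled with a tag-only sample, they were incubated with 200 nmole of a 16-mer random double-stranded DNA library for 30 min at room temperature in Tris/NaCl/DTT/glycerol buffer, washed, crosslinked with 0.1% formaldehyde, ligated by proximity, amplified by PCR and sequenced. Dividing each hexamer's read frequency for a factor by its frequency for the tag-only sample gives the binding signal.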
# ELK1 = biological target: T2, ELK1 (Homo sapiens, UniProt P19419 1-428); conditions: protein: recombinant; tags: N-terminal GST; dsDNA, one strand shown
# T2 sequence: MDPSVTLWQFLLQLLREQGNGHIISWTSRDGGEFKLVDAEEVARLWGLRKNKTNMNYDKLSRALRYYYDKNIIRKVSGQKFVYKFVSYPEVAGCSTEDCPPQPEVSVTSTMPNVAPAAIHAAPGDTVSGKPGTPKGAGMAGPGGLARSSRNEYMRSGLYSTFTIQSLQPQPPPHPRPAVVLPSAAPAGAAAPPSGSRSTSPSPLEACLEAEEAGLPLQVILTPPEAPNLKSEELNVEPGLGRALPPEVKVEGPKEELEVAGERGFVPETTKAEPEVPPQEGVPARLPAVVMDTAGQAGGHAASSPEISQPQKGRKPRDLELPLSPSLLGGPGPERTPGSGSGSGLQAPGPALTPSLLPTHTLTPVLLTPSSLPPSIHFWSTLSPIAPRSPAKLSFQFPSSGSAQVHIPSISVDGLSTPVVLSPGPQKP
# Outline: as §1
# GABPA = biological target: T3, GABPA (Homo sapiens, UniProt Q06546 1-454); conditions: protein: recombinant; tags: N-terminal GST; dsDNA, one strand shown
# T3 sequence: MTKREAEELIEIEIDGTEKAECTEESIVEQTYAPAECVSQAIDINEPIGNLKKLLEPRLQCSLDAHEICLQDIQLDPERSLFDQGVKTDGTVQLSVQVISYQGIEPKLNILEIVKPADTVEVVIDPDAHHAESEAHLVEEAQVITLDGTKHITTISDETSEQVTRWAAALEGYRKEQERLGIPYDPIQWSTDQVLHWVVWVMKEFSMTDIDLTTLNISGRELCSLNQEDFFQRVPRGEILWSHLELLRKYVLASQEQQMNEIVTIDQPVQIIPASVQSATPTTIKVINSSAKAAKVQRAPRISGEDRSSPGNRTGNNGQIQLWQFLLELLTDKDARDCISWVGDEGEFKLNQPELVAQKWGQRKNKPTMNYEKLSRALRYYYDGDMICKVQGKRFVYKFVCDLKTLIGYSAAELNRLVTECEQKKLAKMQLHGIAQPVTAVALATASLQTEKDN
# Outline: as §1
# ERG = biological target: T4, ERG (Homo sapiens, UniProt P11308 1-479); conditions: protein: recombinant; tags: N-terminal GST; dsDNA, one strand shown
# T4 sequence: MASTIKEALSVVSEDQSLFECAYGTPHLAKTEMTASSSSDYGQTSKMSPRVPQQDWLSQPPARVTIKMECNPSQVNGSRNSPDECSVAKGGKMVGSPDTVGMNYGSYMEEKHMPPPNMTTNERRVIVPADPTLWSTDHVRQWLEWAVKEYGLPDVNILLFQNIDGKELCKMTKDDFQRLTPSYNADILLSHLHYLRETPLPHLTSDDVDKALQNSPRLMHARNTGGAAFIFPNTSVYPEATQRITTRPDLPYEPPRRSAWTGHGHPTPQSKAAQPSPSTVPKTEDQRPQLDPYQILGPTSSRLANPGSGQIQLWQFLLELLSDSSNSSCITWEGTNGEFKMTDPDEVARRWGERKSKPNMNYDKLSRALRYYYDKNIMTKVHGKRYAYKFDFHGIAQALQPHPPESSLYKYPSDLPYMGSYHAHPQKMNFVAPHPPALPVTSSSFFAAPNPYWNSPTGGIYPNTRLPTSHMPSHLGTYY
# Outline: as §1
# ELF1 = ELF1 (Homo sapiens, UniProt P32519 1-619); conditions: protein: recombinant; tags: N-terminal GST; dsDNA, one strand shown
# Sequence of ELF1 (P32519 whole entry): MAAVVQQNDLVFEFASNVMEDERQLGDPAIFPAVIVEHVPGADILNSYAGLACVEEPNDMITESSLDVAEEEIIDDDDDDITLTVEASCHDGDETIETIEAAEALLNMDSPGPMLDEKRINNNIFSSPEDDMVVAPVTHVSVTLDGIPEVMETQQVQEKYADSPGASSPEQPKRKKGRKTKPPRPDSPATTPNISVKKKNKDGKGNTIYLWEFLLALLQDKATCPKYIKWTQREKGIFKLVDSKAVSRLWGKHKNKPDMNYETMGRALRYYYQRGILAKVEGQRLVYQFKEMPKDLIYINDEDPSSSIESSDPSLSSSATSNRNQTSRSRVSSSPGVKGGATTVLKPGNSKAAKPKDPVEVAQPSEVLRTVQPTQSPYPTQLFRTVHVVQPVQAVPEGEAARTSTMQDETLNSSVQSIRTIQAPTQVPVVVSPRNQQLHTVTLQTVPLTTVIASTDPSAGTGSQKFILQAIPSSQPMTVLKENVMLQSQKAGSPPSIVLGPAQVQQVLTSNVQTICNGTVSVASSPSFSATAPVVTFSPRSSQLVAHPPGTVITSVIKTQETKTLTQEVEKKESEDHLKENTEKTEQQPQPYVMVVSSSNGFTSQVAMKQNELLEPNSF
# Outline: as §1
# EHF = biological target: T5, EHF (Homo sapiens, UniProt Q9NZC4 1-300); conditions: protein: recombinant; tags: N-terminal GST; dsDNA, one strand shown
# T5 sequence: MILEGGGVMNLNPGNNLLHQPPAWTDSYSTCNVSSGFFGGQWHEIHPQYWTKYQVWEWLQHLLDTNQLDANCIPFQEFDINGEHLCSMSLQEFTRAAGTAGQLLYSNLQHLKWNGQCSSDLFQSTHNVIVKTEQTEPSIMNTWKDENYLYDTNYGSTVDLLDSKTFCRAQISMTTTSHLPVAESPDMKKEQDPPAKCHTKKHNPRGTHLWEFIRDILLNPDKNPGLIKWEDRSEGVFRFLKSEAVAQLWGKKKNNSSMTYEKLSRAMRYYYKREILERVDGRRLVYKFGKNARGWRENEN
# Outline: as §1
# SPI1 = SPI1 (Homo sapiens, UniProt P17947 1-270); conditions: protein: recombinant; tags: N-terminal GST; dsDNA, one strand shown
# Outline: as §1
# SPIB = SPIB (Homo sapiens, UniProt Q01892 1-262); conditions: protein: recombinant; tags: N-terminal GST; dsDNA, one strand shown
# Sequence of SPIB (Q01892 whole entry): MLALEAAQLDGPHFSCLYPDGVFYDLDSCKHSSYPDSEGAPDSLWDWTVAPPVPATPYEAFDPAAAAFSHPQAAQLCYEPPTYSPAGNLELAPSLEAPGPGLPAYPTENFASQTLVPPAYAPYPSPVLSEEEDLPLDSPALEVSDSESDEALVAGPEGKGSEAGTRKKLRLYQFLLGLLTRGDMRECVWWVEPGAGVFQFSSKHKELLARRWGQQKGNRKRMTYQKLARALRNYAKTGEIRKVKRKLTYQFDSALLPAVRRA
# Outline: as §1
# ELK3 = biological target: T6, ELK3 (Homo sapiens, UniProt P41970 1-407); conditions: protein: recombinant; tags: N-terminal GST; dsDNA, one strand shown
# T6 sequence: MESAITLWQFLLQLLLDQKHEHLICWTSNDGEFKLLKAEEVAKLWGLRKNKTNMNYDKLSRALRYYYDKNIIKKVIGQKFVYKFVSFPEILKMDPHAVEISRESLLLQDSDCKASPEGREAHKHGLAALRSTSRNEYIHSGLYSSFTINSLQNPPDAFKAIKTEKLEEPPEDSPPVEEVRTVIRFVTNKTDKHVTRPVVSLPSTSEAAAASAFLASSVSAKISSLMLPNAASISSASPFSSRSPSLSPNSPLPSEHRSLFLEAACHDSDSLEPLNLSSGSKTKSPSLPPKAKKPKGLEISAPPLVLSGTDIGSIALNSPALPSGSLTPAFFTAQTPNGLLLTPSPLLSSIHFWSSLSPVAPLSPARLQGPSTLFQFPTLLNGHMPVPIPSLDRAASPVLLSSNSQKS
# Outline: as §1
# FEV = biological target: T7, FEV (Homo sapiens, UniProt Q99581 1-238); conditions: protein: recombinant; tags: N-terminal GST; dsDNA, one strand shown
# T7 sequence: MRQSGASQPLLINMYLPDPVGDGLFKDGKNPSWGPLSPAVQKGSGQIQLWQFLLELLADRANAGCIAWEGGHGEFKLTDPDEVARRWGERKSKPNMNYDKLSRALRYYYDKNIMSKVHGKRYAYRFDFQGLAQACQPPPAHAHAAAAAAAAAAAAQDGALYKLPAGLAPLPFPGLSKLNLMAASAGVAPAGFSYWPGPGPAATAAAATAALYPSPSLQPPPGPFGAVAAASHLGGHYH
# Outline: as §1
# ETV5 = ETV5 (Homo sapiens, UniProt P41161 1-510); conditions: protein: recombinant; tags: N-terminal GST; dsDNA, one strand shown
# Sequence of ETV5 (P41161 whole entry): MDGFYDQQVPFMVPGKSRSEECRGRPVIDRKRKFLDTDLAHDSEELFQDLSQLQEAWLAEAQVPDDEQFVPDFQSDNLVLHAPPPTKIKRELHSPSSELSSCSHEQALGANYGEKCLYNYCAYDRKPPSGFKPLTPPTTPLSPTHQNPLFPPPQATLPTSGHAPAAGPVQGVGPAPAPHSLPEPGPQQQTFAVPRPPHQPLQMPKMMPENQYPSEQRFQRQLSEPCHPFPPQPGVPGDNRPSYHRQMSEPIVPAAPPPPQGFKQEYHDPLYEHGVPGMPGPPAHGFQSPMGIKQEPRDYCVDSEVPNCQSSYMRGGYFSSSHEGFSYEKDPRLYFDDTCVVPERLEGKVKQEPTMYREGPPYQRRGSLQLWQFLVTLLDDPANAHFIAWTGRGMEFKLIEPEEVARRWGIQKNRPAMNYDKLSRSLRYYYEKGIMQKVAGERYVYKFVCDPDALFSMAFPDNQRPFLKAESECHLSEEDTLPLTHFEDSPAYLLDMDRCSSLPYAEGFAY
# Outline: as §1
# HSF1 = HSF1 (Homo sapiens, UniProt Q00613 1-529); conditions: protein: recombinant; tags: N-terminal GST; chain copies: 3; dsDNA, one strand shown
# Sequence of HSF1 (Q00613 whole entry): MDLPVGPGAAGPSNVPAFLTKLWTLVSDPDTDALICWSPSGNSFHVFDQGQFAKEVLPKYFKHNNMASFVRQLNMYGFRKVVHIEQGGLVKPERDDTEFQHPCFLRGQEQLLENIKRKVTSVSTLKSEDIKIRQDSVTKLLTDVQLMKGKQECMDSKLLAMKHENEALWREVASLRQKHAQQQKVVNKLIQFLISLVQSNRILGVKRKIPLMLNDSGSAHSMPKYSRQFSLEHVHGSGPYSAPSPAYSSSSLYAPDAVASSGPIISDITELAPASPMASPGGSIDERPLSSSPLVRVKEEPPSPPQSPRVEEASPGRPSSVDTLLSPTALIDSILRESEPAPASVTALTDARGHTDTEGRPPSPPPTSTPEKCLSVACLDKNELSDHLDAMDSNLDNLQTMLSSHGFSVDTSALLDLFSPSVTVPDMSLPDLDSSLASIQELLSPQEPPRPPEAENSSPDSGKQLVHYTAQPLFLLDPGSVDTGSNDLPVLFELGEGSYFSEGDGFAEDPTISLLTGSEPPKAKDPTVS
# Outline: as §1
# SPIC = biological target: T8, SPIC (Homo sapiens, UniProt Q8N5J4 1-248); conditions: protein: recombinant; tags: N-terminal GST; dsDNA, one strand shown
# T8 sequence: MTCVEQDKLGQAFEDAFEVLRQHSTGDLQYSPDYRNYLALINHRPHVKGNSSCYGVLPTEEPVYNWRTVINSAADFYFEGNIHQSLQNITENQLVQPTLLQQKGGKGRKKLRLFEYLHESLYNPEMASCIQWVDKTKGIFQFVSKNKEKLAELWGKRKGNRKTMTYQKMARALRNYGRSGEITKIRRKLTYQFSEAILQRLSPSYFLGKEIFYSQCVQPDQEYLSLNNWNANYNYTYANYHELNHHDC
# Outline: as §1
# ELF4 = ELF4 (Homo sapiens, UniProt Q99607 1-663); conditions: protein: recombinant; tags: N-terminal GST; dsDNA, one strand shown
# Sequence of ELF4 (Q99607 whole entry): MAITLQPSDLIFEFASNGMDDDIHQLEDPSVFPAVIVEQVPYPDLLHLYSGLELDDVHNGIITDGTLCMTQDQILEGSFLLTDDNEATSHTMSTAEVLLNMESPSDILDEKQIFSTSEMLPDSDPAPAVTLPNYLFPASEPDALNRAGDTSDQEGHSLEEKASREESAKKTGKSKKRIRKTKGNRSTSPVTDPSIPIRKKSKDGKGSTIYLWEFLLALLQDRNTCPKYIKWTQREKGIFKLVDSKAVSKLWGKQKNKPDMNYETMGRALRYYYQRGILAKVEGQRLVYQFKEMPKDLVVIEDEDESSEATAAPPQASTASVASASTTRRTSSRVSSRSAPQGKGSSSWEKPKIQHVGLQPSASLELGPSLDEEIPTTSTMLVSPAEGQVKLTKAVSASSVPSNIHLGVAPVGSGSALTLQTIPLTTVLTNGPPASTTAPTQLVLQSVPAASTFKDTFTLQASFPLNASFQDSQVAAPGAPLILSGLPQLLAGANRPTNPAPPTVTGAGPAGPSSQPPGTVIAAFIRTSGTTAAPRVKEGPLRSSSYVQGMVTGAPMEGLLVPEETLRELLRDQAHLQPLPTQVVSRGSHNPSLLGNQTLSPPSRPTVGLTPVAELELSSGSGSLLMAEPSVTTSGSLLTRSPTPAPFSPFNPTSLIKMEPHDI
# Outline: as §1
# ELK4 = biological target: T9, ELK4 (Homo sapiens, UniProt P28324-2 1-405); conditions: protein: recombinant; tags: N-terminal GST; dsDNA, one strand shown
# T9 sequence: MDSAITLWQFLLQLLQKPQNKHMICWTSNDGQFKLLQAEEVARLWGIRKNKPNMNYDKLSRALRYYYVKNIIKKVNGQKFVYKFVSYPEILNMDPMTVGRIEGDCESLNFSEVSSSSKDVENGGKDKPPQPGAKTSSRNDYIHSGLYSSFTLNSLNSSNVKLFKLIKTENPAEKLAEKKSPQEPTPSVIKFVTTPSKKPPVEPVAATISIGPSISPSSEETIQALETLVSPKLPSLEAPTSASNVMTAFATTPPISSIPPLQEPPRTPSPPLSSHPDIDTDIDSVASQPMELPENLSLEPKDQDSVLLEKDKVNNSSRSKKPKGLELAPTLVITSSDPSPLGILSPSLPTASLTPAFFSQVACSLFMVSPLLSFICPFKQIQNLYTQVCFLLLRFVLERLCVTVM
# Outline: as §1
# ETV2 = biological target: T10, ETV2 (Homo sapiens, UniProt O00321 1-342); conditions: protein: recombinant; tags: N-terminal GST; dsDNA, one strand shown
# T10 sequence: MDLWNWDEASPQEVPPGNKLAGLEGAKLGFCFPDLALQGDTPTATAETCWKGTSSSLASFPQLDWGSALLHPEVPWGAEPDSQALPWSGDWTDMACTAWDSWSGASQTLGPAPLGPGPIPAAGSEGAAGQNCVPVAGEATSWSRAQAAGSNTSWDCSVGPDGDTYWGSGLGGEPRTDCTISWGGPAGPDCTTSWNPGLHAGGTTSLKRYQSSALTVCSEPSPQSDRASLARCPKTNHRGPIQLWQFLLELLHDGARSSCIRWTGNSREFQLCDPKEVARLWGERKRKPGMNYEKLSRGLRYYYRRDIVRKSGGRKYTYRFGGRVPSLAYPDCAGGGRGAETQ
# Outline: as §1
# ELF3 = biological target: T11, ELF3 (Homo sapiens, UniProt P78545 1-371); conditions: protein: recombinant; tags: N-terminal GST; dsDNA, one strand shown
# T11 sequence: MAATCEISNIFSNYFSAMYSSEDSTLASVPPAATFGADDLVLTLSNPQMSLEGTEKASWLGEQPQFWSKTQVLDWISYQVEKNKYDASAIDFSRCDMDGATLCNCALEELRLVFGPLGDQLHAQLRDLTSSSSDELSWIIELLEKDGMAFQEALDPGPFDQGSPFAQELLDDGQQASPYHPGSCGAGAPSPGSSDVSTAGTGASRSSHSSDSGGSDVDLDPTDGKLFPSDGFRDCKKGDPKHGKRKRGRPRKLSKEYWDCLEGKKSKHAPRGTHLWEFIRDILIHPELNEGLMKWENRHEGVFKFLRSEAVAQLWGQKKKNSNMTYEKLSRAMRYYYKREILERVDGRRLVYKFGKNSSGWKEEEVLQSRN
# Outline: as §1
# CRX = CRX (Homo sapiens, UniProt O43186 1-299); conditions: protein: recombinant; tags: N-terminal GST; dsDNA, one strand shown
# Sequence of CRX (O43186 whole entry): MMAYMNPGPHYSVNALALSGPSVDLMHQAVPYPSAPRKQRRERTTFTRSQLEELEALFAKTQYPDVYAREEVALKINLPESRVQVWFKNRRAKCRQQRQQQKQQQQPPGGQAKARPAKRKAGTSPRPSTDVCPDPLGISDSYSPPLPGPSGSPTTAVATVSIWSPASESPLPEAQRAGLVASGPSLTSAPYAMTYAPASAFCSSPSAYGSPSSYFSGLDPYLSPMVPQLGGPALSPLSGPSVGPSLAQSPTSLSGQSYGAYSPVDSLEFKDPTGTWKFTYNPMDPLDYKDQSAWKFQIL
# Outline: as §1
# ETV1 = ETV1 (Homo sapiens, UniProt P50549 1-477); conditions: protein: recombinant; tags: N-terminal GST; dsDNA, one strand shown
# Sequence of ETV1 (P50549 whole entry): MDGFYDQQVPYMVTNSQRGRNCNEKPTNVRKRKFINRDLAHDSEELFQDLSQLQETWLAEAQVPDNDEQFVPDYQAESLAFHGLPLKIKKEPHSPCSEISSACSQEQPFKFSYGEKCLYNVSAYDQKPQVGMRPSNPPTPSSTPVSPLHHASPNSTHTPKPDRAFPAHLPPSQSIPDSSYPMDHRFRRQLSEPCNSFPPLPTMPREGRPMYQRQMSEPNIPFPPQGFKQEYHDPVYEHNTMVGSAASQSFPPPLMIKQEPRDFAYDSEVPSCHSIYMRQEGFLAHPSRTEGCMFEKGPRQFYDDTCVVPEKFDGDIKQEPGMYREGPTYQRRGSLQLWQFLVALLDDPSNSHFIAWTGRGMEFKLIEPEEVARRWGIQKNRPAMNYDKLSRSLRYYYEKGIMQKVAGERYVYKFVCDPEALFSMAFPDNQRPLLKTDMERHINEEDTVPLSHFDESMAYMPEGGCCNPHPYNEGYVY
# Outline: as §1
sequence,measurement,setting,value
TACGAA,binding signal,FLI1,"1.15 fold enrichment (6-mer frequency, TF over GST control)"
same,binding signal,ELK1,"1.23 fold enrichment (6-mer frequency, TF over GST control)"
same,binding signal,GABPA,"1.3 fold enrichment (6-mer frequency, TF over GST control)"
same,binding signal,ERG,"1.23 fold enrichment (6-mer frequency, TF over GST control)"
same,binding signal,ELF1,"1.28 fold enrichment (6-mer frequency, TF over GST control)"
same,binding signal,EHF,"1.22 fold enrichment (6-mer frequency, TF over GST control)"
same,binding signal,SPI1,"1.15 fold enrichment (6-mer frequency, TF over GST control)"
same,binding signal,SPIB,"1.19 fold enrichment (6-mer frequency, TF over GST control)"
same,binding signal,ELK3,"1.25 fold enrichment (6-mer frequency, TF over GST control)"
same,binding signal,FEV,"1.29 fold enrichment (6-mer frequency, TF over GST control)"
same,binding signal,ETV5,"1.21 fold enrichment (6-mer frequency, TF over GST control)"
same,binding signal,HSF1,"1.38 fold enrichment (6-mer frequency, TF over GST control)"
same,binding signal,SPIC,"1.11 fold enrichment (6-mer frequency, TF over GST control)"
same,binding signal,ELF4,"1.31 fold enrichment (6-mer frequency, TF over GST control)"
same,binding signal,ELK4,"1.23 fold enrichment (6-mer frequency, TF over GST control)"
same,binding signal,ETV2,"1.16 fold enrichment (6-mer frequency, TF over GST control)"
same,binding signal,ELF3,"1.25 fold enrichment (6-mer frequency, TF over GST control)"
same,binding signal,CRX,"1.32 fold enrichment (6-mer frequency, TF over GST control)"
same,binding signal,ETV1,"1.24 fold enrichment (6-mer frequency, TF over GST control)"

# Source: publication PMC7862700, “An all-to-all approach to the identification of sequence-specific readers for epigenetic DNA modifications on cytosine”
